NALP1 inh – blocks the NALP1 inflammasome reconstituted in yeast; S. cerevisiae NALP1/ASC/caspase-1 growth, X-gal OD620, 72 h; hit rate 0.61% among 280,000; inhibition, % at 10 µM; in the data active = inhibition mostly above about 24%, no sharp cut-off; inactive = mostly below about 32%
NALP3 yeast inh – blocks the NALP3 inflammasome reconstituted in yeast; Yeast reconstituted NLRP3/ASC/caspase-1, beta-gal luminescence, 24 h; inhibition, % at 10 µM; hit rate 0.39% among 330,000; AID 2825;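 active = inhibition of 50% or more; inactive = inhibition below 50%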
TIM10 inh – inhibits growth of TIM10 yeast strain. AID 463195. S. cerevisiae TIM10 strain growth, BacTiter-Glo luminescence, 24 h. hit rate 1.4% among 330,000. inhibition, % at 10 µM;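 active = inhibition of 40% or more at the single tested concentration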;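 note: wild-type TIM10 isogenic control strain grown at permissive 25 °C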
tim10-1 inh – growth inhibitors of tim10-1 mutant yeast; inhibition, % at 20 µM; S. cerevisiae tim10-1 ts strain growth, BacTiter-Glo, 24 h; hit rate 2.2% among 330,000;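 active = inhibition of at least 40%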;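 note: mutant grown at 25 °C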
tim23-1 inh – growth inhibitors of tim23-1 mutant yeast; S. cerevisiae tim23-1 growth, BacTiter-Glo luminescence, 24 h; inhibition, % at 20 µM; hit rate 1.3% among 330,000;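 active = growth inhibition of the mutant yeast at or above 50%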;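 note: temperature-sensitive mutant grown at 25 °C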
Each line names hits and unclear results; the compound was inactive in the other large screens; ! = a repeat was not active. An excerpt weighted towards active compounds, which were near 4% of everything screened.

Cc1c(C(=O)N2CCOCC2)sc(NC(=O)C(C)C)c1C#N	none
Fc1ccc(C2CC(c3ccccc3)Nc3ncnn32)cc1 (centres undefined)	NALP1 inh 35.2
CCOC(=O)c1c(N)nn(C(=O)C(C)C)c1-c1ccccc1	NALP1 inh 37.5
NC(=S)N/N=C/c1ccc(-c2ccccc2)o1	none
Cc1cccc2sc(N(CCN(C)C)C(=O)C3CCN(S(=O)(=O)c4cccs4)CC3)nc12	none (no result: NALP1 inh)
O=C1/C(=C/c2ccccc2)CCCc2ccccc21	NALP1 inh 57
COc1ccc(-c2noc(CSc3nc(-c4ccccc4)cc(=O)[nH]3)n2)cc1	NALP1 inh 40
Cc1cc(=O)[nH]c(SCCCOc2ccc(F)cc2)n1	NALP1 inh 41
COc1ccc(CCn2c(-c3ccc(Cl)cc3)n[nH]c2=S)cc1OC	NALP1 inh 32.7
Cc1ccc(/C=N\NC(=O)CCc2n[nH]c(=O)[nH]c2=O)o1	none
CCCc1nn(C)c2c(=O)[nH]c(-c3cc(S(=O)(=O)N(CCO)CCO)ccc3OCC)nc12	NALP1 inh 29.5
O=c1[nH]c(/C=C/c2ccccc2Cl)nc2ccccc12	none
O=[N+]([O-])c1ccc(OCCOc2ccccc2/C=N/n2cnnc2)cc1	NALP1 inh 34
CCCCCC[N+](C)(C)CCSSCC[N+](C)(C)CCCCCC	none (no result: NALP1 inh)
CC1=NOC(=O)/C1=C/c1ccc(N(C)C)cc1	none
CN(C)c1ccnc(Oc2ccc(Cl)cc2)c1C#N	NALP1 inh 16
Cc1cccc(Cn2c(C(C)(C)C)cc3cccnc32)c1	NALP1 inh 48
CC(OC(=O)Cn1cnc2c1c(=O)n(C)c(=O)n2C)C(=O)c1ccccc1 (centres undefined)	none (no result: NALP1 inh)
O=C(CSc1cccc[n+]1[O-])C12CC3CC(CC(C3)C1)C2	none
COCCNC(=S)N/N=C(\C)c1ccc2cc(OC)ccc2c1	none
CCOC(=O)c1[nH]c(C)c(CCC(=O)O)c1C	NALP1 inh 41!
O=C(NC(=S)NC1CCS(=O)(=O)C1)c1ccccc1 (centres undefined)	none
O=C(CN1CCN(S(=O)(=O)N2CCCCC2)CC1)Nc1ccc(Cl)c(Cl)c1	none
CN1/C(=C\C(=S)NC(=O)c2ccc([N+](=O)[O-])cc2)C(C)(C)c2ccccc21	none
Cc1cc(C)n(/N=C/c2ccccc2O)c(=O)c1	none
CCCn1c(=O)c2ccccc2n2c(SCC(=O)c3ccc(F)cc3)nnc12	NALP1 inh 42 (no result: NALP3 yeast inh, TIM10 inh, tim10-1 inh, tim23-1 inh)
O=C1NC(=Nc2ccccc2)S/C1=C\c1cccn1-c1ccccc1	NALP1 inh 39
Cc1cc(=O)oc2cc(OCC(=O)N3CC[C@@]4(O)CCCC[C@H]4C3)c(Cl)cc12	none
Nc1nc(-c2ccc3c(c2)CCCC3)c(CC(=O)O)s1	NALP1 inh 37
CCS(=O)(=O)Nc1ccc(NC(C)=O)cc1	NALP1 inh 36.4
CCN(CC)CCCNC(=O)c1ccc(N2CCCCC2)c(NS(=O)(=O)c2ccc(C)cc2)c1	NALP1 inh 24.4
O=C(c1cc(-c2ccccn2)nc2c(Cl)cccc12)N1CCN(C(=O)C2CCCO2)CC1 (centres undefined)	NALP1 inh 38
Fc1ccc(-c2nc3ccccc3[nH]2)cc1	NALP1 inh 36.4
Nc1ccc2c(c1)C/C(=C/c1ccco1)C2=O	NALP1 inh 49
COc1ccc(C)cc1NC(=O)C1CCN(S(=O)(=O)c2cccs2)CC1	none
Nc1ncc(Br)cc1S(=O)(=O)NCCC(=O)NCCc1ccc(Cl)cc1	none
CCCCCCc1nc(C(N)=O)c2[nH]c(=O)n(-c3ccccc3F)c2n1	none
CCS(=O)(=O)N1CCC(C(=O)NCc2cc(OC)ccc2OC)CC1	NALP1 inh 41
NC(=S)N/N=C/c1ccccc1	none
CCN(CC)CCn1c(NCc2ccccn2)nc2ccccc21	NALP1 inh 42
Clc1ccc(OCc2nnc3n2CCCCC3)c(Cl)c1	none
CC(C)(C#N)Nc1ccccc1	NALP1 inh 17.5
Cc1ccc(S(=O)(=O)Nc2ccc(F)cc2)cc1C(=O)N1CCOCC1	none (no result: NALP1 inh)
Cc1ccc(S(=O)(=O)/N=C(/c2ccc(F)cc2)N(C)C)cc1	none
COC(=O)CN(c1cc(OC)ccc1OC)S(=O)(=O)c1ccc(OC)c(OC)c1	NALP1 inh 28.8
COc1ccc2nc(NC(=O)c3ccccc3[N+](=O)[O-])sc2c1	NALP1 inh 30
OC(COc1ccccc1F)CN1CCC(Cc2ccccc2)CC1 (centres undefined)	none
CCOc1cc(-c2nc(-c3ccc(C)nc3OC)no2)cc(OCC)c1OCC	NALP1 inh 27 (no result: NALP3 yeast inh, TIM10 inh, tim10-1 inh, tim23-1 inh)
COc1ccc(C(=O)c2c(NC(C)=O)sc3c2CCN(C(=O)OC(C)(C)C)C3)cc1	NALP1 inh 44
CCc1cccc(NS(=O)(=O)c2ccc3c(c2)NC(=O)CC(=O)N3)c1	NALP1 inh 36
C=CCSC(=S)NC1CCS(=O)(=O)C1 (centres undefined)	NALP1 inh 82.5
COc1ccc(Nc2nnc(SCc3cc([N+](=O)[O-])cc4c3OCOC4)s2)cc1	NALP1 inh 44
CCN(CC)CCN(Cc1cc2cc3c(cc2[nH]c1=O)OCCO3)C(=S)NCCCN(C)C	NALP1 inh 44
O=C(/C=C/c1ccccc1)NCCC1=CCCCC1	NALP1 inh 51
C=CCn1c(-c2cccs2)nc2ccccc21	NALP1 inh 25
CC(=O)N1C(C(=O)O)CSC1c1ccc(C)cc1 (centres undefined)	NALP1 inh 42
C/C(=N/NS(=O)(=O)c1ccc(CC(C)C)cc1)c1ccncc1	none
CCOC(=O)n1c(SCC(N)=O)nc2ccccc21	NALP1 inh 26
CCCC(c1nnnn1C(C)(C)CC)N(CCCO)Cc1cc2cc(C)cc(C)c2[nH]c1=O (centres undefined)	none
c1ccc2c(Nc3nc(N4CCOCC4)c4ccccc4n3)cccc2c1	NALP1 inh 91.4
Cc1c(NC(=O)/C(C#N)=C/c2ccc(-c3cc(Cl)ccc3Cl)o2)c(=O)n(-c2ccccc2)n1C	none
CCC(CC)NC(=O)C1CCN(S(=O)(=O)c2cccs2)CC1	NALP1 inh 33
O=C1N[C@@H](Cc2ccccc2)C(=O)N2[C@H]1C[C@]1(Br)c3ccccc3N(S(=O)(=O)c3ccc(F)cc3)[C@H]21	none (no result: NALP1 inh)
O=C(CCCOc1ccc(Br)cc1)NNC(=O)c1ccncc1	none (no result: NALP1 inh)
COc1cc(NC(=O)C2=C(C)OCCS2)c(Cl)cc1C(=O)NCCN(C)C	none
Cc1ccc(S(=O)(=O)N/N=C/c2c[nH]c3ccccc23)cc1	NALP1 inh 26.0
Cc1cc(-c2nnnn2-c2cc(Cl)cc(Cl)c2)no1	none (no result: NALP1 inh)
CCOc1ccc(C2(C)CC(=O)N(C)C2=O)cc1 (centres undefined)	none
CCN(CC)CC#CCC(C)(c1ccccc1)c1ccccc1	NALP1 inh 31
COc1ccc(N2CCN(C(C)C(=O)N3CCCC3)CC2)cc1 (centres undefined)	none
CCCCN(CC)CCNc1c(N2CCN(C(=O)OCC)CC2)c(=O)c1=O	none

Assay outcomes as filed in PubChem BioAssay.
